Reference: PubChem BioAssay AID1159580 (chemical genetic matrix, 2015)
About 2,000 (36%) of roughly 5,500 compounds were called active. Not shown: some 18% with an inconclusive outcome. Rule as the data show it: active = normalized growth mostly below about 0.91 (no sharp cut-off); inconclusive = no clear call, values can overlap the other calls; inactive = mostly above about 0.92. The list shows a part of the results.

Assay: chemical genetic growth profiling, strain panel (AID 1159580);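 also: tested at 20 µM; growth read once vehicle control cultures reached saturation at 30 °C; 1 = growth at the plate median or of vehicle wells; lower values mean less growth of the strain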
Settings: S. cerevisiae deletion strains, growth OD

Measured: normalized growth

COC(=O)[C@@H]1OC(=O)C2OC23[C@@]1(C)CCC1[C@@]2(C)CCC(=O)C(C)(C)C2C[C@@H](OC(C)=O)[C@]13C (stereo not given in full)
inactive: locus YAL021C, strain ccr4, stronger effect = lower value 1.01 | locus YAL026C, strain drs2, stronger effect = lower value 1.01 | locus YAL030W, strain snc1, stronger effect = lower value 1.01 | locus YBL061C, strain skt5, stronger effect = lower value 1.01 | locus YBR009C, strain hhf1, stronger effect = lower value 1.01 | locus YBR021W, strain FUR4, stronger effect = lower value 1.03 | locus YBR023C, strain chs3, stronger effect = lower value 1.01 | locus YBR171W, strain sec66, stronger effect = lower value 1.02 | locus YBR229C, strain ROT2, stronger effect = lower value 1.01 | locus YBR231C, strain swc5, stronger effect = lower value 1.01 | locus YBR279W, strain paf1, stronger effect = lower value 1.02 | locus YCL011C, strain gbp2, stronger effect = lower value 1.01 | locus YCL016C, strain dcc1, stronger effect = lower value 1.02 | locus YCL029C, strain bik1, stronger effect = lower value 1.04 | locus YCL061C, strain MRC1, stronger effect = lower value 1.01 | locus YCL069W, strain vba3, stronger effect = lower value 1.01 | locus YCR088W, strain abp1, stronger effect = lower value 1.02 | locus YDL005C, strain med2, stronger effect = lower value 1.02 | locus YDL035C, strain GPR1, stronger effect = lower value 1.05 | locus YDL040C, strain nat1, stronger effect = lower value 1.02 | locus YDL074C, strain BRE1, stronger effect = lower value 1.14 | locus YDL101C, strain DUN1, stronger effect = lower value 1.04 | locus YDL185W, strain tfp1, stronger effect = lower value 1.01 | locus YDL192W, strain arf1, stronger effect = lower value 1.02 | locus YDR001C, strain nth1, stronger effect = lower value 1.01 | locus YDR069C, strain doa4, stronger effect = lower value 1.02 | locus YDR101C, strain arx1, stronger effect = lower value 1.01 | locus YDR137W, strain rgp1, stronger effect = lower value 1.01 | locus YDR159W, strain sac3, stronger effect = lower value 1.01 | locus YDR162C, strain NBP2, stronger effect = lower value 1.04 | locus YDR195W, strain ref2 0.999 | locus YDR297W, strain sur2, stronger effect = lower value 1.01 | locus YDR318W, strain mcm21, stronger effect = lower value 1.02 | locus YDR334W, strain swr1, stronger effect = lower value 1.02 | locus YDR335W, strain msn5, stronger effect = lower value 1.02 | locus YDR388W, stronger effect = lower value 1.01 | locus YDR392W, strain spt3, stronger effect = lower value 1.01 | locus YDR502C, strain sam2, stronger effect = lower value 1.01 | locus YEL003W, strain gim4, stronger effect = lower value 1.02 | locus YEL037C, strain rad23, stronger effect = lower value 1.02 | locus YEL061C, strain CIN8 (second series), stronger effect = lower value 1.03 | locus YER015W, strain faa2, stronger effect = lower value 1.02 | locus YER016W, strain bim1, stronger effect = lower value 1.02 | locus YER110C, stronger effect = lower value 0.992 | locus YER111C, strain swi4, stronger effect = lower value 1.01 | locus YER155C, strain BEM2 (second series), stronger effect = lower value 1.03 | locus YER155C, strain BEM2, stronger effect = lower value 1 | locus YER167W, strain BCK2, stronger effect = lower value 1.01 | locus YFR010W, strain ubp6, stronger effect = lower value 1.01 | locus YGL078C, strain dbp3, stronger effect = lower value 1 | locus YGL086W, strain mad1, stronger effect = lower value 1.02 | locus YGL167C, strain pmr1, stronger effect = lower value 1.02 | locus YGL173C, strain kem1, stronger effect = lower value 1.01 | locus YGL227W, strain vid30, stronger effect = lower value 1.02 | locus YGL240W, strain doc1, stronger effect = lower value 1.02 | locus YGL248W, strain PDE1, stronger effect = lower value 1.05 | locus YGL253W, strain hxk2, stronger effect = lower value 1.01 | locus YGR078C, strain PAC10, stronger effect = lower value 1.05 | locus YGR135W, strain pre9, stronger effect = lower value 1.05 | locus YGR252W, strain gcn5, stronger effect = lower value 1.08 | locus YHR013C, strain ard1, stronger effect = lower value 1.02 | locus YHR027C, strain rpn1, stronger effect = lower value 1.02 | locus YHR079C, strain IRE1 (second series), stronger effect = lower value 0.995 | locus YHR094C, strain hxt1, stronger effect = lower value 0.992 | locus YHR129C, strain ARP1, stronger effect = lower value 1.03 | locus YHR142W, strain chs7, stronger effect = lower value 1.03 | locus YHR200W, strain rpn10, stronger effect = lower value 1.02 | locus YIL066C, strain RNR3, stronger effect = lower value 1.02 | locus YIL073C, strain SPO22, stronger effect = lower value 1.1 | locus YIL125W, strain kgd1, stronger effect = lower value 1.01 | locus YIR030C, strain dcg1, stronger effect = lower value 0.991 | locus YJL092W, strain hpr5, stronger effect = lower value 1.01 | locus YJL095W, strain BCK1 (second series), stronger effect = lower value 1.01 | locus YJL095W, strain BCK1, stronger effect = lower value 1.1 | locus YJL115W, strain asf1, stronger effect = lower value 1 | locus YJL129C, strain trk1, stronger effect = lower value 1.03 | locus YJL134W, strain LCB3, stronger effect = lower value 1.01 | locus YJL154C, strain vps35, stronger effect = lower value 1.03 | locus YJL164C, strain tpk1, stronger effect = lower value 1.03 | locus YJL166W, strain qcr8, stronger effect = lower value 1.01 | locus YJL168C, strain set2, stronger effect = lower value 1.01 | locus YJL187C, strain SWE1 (second series), stronger effect = lower value 1.03 | locus YJL187C, strain SWE1, stronger effect = lower value 1.02 | locus YJR043C, strain POL32, stronger effect = lower value 1.09 | locus YKL009W, strain mrt4, stronger effect = lower value 1 | locus YKL068W, stronger effect = lower value 1.01 | locus YKL085W, strain MDH1 (second series), stronger effect = lower value 0.994 | locus YKL085W, strain MDH1, stronger effect = lower value 0.994 | locus YKL160W, strain elf1, stronger effect = lower value 1.02 | locus YKL190W, strain CNB1, stronger effect = lower value 1.02 | locus YKR001C, strain vps1, stronger effect = lower value 1.06 | locus YKR026C, strain gcn3, stronger effect = lower value 1.02 | locus YKR091W, strain srl3, stronger effect = lower value 1.02 | locus YLL001W, strain dnm1, stronger effect = lower value 1.01 | locus YLL026W, stronger effect = lower value 1.02 | locus YLL041C, strain sdh2, stronger effect = lower value 1.01 | locus YLR027C, strain aat2, stronger effect = lower value 1.03 | locus YLR039C, strain RIC1, stronger effect = lower value 1.13 | locus YLR058C, strain SHM2, stronger effect = lower value 1.04 | locus YLR102C, strain apc9, stronger effect = lower value 0.99 | locus YLR221C, strain rsa3, stronger effect = lower value 1.01 | locus YLR258W, strain gsy2, stronger effect = lower value 1.01 | locus YLR262C, strain YPT6 (second series), stronger effect = lower value 1.03 | locus YLR268W, strain sec22, stronger effect = lower value 1.04 | locus YLR320W, strain mms22, stronger effect = lower value 1.02 | locus YLR330W, strain CHS5, stronger effect = lower value 1.01 | locus YLR342W, strain FKS1 (second series), stronger effect = lower value 1.03 | locus YLR342W, strain FKS1, stronger effect = lower value 1.02 | locus YLR357W, strain rsc2, stronger effect = lower value 1 | locus YLR370C, strain arc18, stronger effect = lower value 1.01 | locus YLR371W, strain rom2, stronger effect = lower value 1.02 | locus YLR384C, strain iki3, stronger effect = lower value 1.04 | locus YLR418C, strain cdc73, stronger effect = lower value 1.06 | locus YML016C, strain PPZ1, stronger effect = lower value 1.01 | locus YML032C, strain rad52, stronger effect = lower value 0.992 | locus YML120C, strain ndi1, stronger effect = lower value 1.02 | locus YML124C, strain tub3, stronger effect = lower value 0.99 | locus YMR058W, strain fet3, stronger effect = lower value 1.01 | locus YMR078C, strain ctf18, stronger effect = lower value 0.998 | locus YMR125W, strain sto1, stronger effect = lower value 1.02 | locus YMR129W, stronger effect = lower value 1.01 | locus YMR205C, strain PFK2, stronger effect = lower value 1.02 | locus YMR223W, strain ubp8, stronger effect = lower value 1.01 | locus YMR231W, strain pep5, stronger effect = lower value 1 | locus YMR307W, strain GAS1, stronger effect = lower value 1.2 | locus YNL067W, strain RPL9B, stronger effect = lower value 1.03 | locus YNL071W, strain lat1, stronger effect = lower value 1.02 | locus YNL153C, strain GIM3, stronger effect = lower value 1.06 | locus YNL209W, strain ssb2, stronger effect = lower value 1.02 | locus YNL233W, strain BNI4, stronger effect = lower value 1.08 | locus YNL248C, strain rpa49, stronger effect = lower value 1.01 | locus YNL250W, strain rad50, stronger effect = lower value 1.01 | locus YNL271C, strain bni1, stronger effect = lower value 0.997 | locus YNL298W, strain CLA4, stronger effect = lower value 1.01 | locus YNL307C, strain MCK1, stronger effect = lower value 0.995 | locus YNL322C, strain KRE1 (second series), stronger effect = lower value 1.02 | locus YNR049C, strain mso1, stronger effect = lower value 1.01 | locus YNR052C, strain pop2, stronger effect = lower value 0.989 | locus YOL012C, strain htz1 1.07 | locus YOL147C, strain pex11, stronger effect = lower value 1 | locus YOR001W, strain rrp6, stronger effect = lower value 1.02 | locus YOR061W, strain CKA2, stronger effect = lower value 1.02 | locus YOR069W, strain VPS5, stronger effect = lower value 1.01 | locus YOR070C, strain gyp1, stronger effect = lower value 1 | locus YOR080W, strain dia2, stronger effect = lower value 1.01 | locus YOR083W, strain WHI5, stronger effect = lower value 1.02 | locus YOR106W, strain vam3, stronger effect = lower value 1.01 | locus YOR136W, strain idh2, stronger effect = lower value 0.993 | locus YOR144C, strain elg1, stronger effect = lower value 0.993 | locus YOR184W, strain ser1, stronger effect = lower value 1.03 | locus YOR265W, strain rbl2, stronger effect = lower value 1.01 | locus YOR270C, strain vph1, stronger effect = lower value 1.05 | locus YOR290C, strain snf2, stronger effect = lower value 1.02 | locus YOR316C, strain cot1, stronger effect = lower value 1 | locus YPL051W, strain arl3, stronger effect = lower value 0.993 | locus YPL055C, strain LGE1, stronger effect = lower value 1.11 | locus YPL078C, strain atp4, stronger effect = lower value 1.01 | locus YPL106C, strain sse1, stronger effect = lower value 1.01 | locus YPL240C, strain hsp82, stronger effect = lower value 1.01 | locus YPL241C, strain CIN2, stronger effect = lower value 1.01 | locus YPR119W, strain clb2, stronger effect = lower value 0.993 | locus YPR141C, strain kar3, stronger effect = lower value 0.994 | locus YPR163C, strain tif3, stronger effect = lower value 1.01 | locus YPR167C, strain met16, stronger effect = lower value 1.01 | strain wtn01, stronger effect = lower value 1.02
